The results in this text go back to PubChem BioAssay.

The subject of assay [1] is Botulinum neurotoxin type F light chain protease (Clostridium botulinum). The assay can be described thus: Clostridium botulinum type F light chain protease inhibitors, microsphere substrate cleavage, validation (AID 588459). The settings on record: multiplex microsphere protease substrate cleavage assay, flow cytometry; at 10 µM; active compounds read high. For orientation: In flow cytometry, cells or beads pass a laser one at a time.

The target of assay [2] is Botulinum neurotoxin type A (Clostridium botulinum) (UniProt P0DPI0). Description: BoNT/A light chain protease inhibitors, biochemical, multiplex microsphere flow cytometry, validation set (AID 588460). The settings on record: at 10 µM, active compounds read high.
The target in assay [3] is Lethal factor (Bacillus anthracis) (UniProt P15917). Description: Bacillus anthracis lethal factor inhibition, microsphere flow cytometry protease assay, validation at 10 µM (AID 588461). The settings on record: multiplex microsphere protease cleavage assay, active compounds read high.

Structures are written as SMILES. A number with no mark means an inactive call. Calls of active or inactive are those of the source. The rule behind the calls is not given here.

In the case of `Cc1ccc(N2CCN(C(=S)c3ccc(-c4cccc([N+](=O)[O-])c4)o3)CC2)cc1`, the figures for the inhibition in assay [1], in assay [2] and in assay [3] were -0.6%, -1.4% and -5.3%, respectively.
On to `Cc1ccc2[nH]c3c(c2c1)CCNC3=O`, for which the inhibition – broadly, the drop in the measured response relative to a control, in per cent – in assay [1] is -0.6%; in assay [2], -0.5%; in assay [3], -6.6%.
As to `C/C(=N\NC(=O)C1(C)CC1(Br)Br)c1ccc([N+](=O)[O-])cc1` (stereo not given), the inhibition in assay [1] is 2.6%; in assay [2], 0.4%; in assay [3], -7.9%.
For `O=C(CCCN1CCC(O)(c2ccc(Cl)cc2)CC1)c1ccc(F)cc1` the same measures were -3.5%, 1.1% and 3.7%.
With `CCOC(=O)C1(CCCc2ccccc2)CCN(C2CCN(C(C)=O)CC2)CC1`, the results for the inhibition in assay [1], in assay [2] and in assay [3] were 0.1%, 1.4% and -6.4%, respectively.
Turning to `COc1ccccc1OCC(O)COC(N)=O` (stereo not given), the figures for the inhibition in assay [1], in assay [2] and in assay [3] were -3.8%, -1.3% and -6.8%, respectively.
In the case of `Cc1cccc(Nc2ccccc2C(=O)O)c1C`, the inhibition in assay [1] is -3.6%; in assay [2], -1.1%; in assay [3], -6%.
For the compound `CC(=O)O[C@]1(C(C)=O)CC[C@H]2[C@@H]3C=C(Cl)C4=CC(=O)CC[C@]4(C)[C@H]3CC[C@@]21C`, the inhibition in assay [1] was -0.5%; in assay [2] it was -3.3%; in assay [3] it was -4.2%.
With `CCOC(=O)c1cnc2ccc(C(=O)OC)cc2c1Nc1ccc2c(c1)OCCO2`, the inhibition in assay [1] was -0.5%; in assay [2], 0.1%; in assay [3] it was -1.2%.
Regarding `COc1ccc2cc(C(=O)Nc3ccc(S(N)(=O)=O)cc3)sc(=O)c2c1OC`, the inhibition in assay [1] was 4.2%; in assay [2], 0.6%; in assay [3], 1.5%.
For `O=C(NCCC(c1ccccc1)c1ccco1)c1cccs1` (stereo not given) the same measures were 3.1%, -2.7% and 3%.
Turning to `O=C(NC(=S)Nc1ccc2c(c1)OCCO2)c1ccccc1F`, the results for the inhibition in assay [1], in assay [2] and in assay [3] were 2.3%, 0.4% and -3%, respectively.
As to `CC(=O)[C@@]1(O)CC[C@H]2[C@@H]3C[C@H](C)C4=CC(=O)C=C[C@]4(C)[C@@]3(F)[C@@H](O)C[C@@]21C`, the inhibition in assay [1] was -1.5%; in assay [2], -1.1%; in assay [3] it was 5.2%.
Regarding `CC1COc2c(N3CCN(C)CC3)c(F)cc3c(=O)c(C(=O)O)cn1c23` (stereo not given), the inhibition in assay [1] was -0.1%; in assay [2], -0.3%; in assay [3] it was 3.1%.
Consider `COc1cc(NS(=O)(=O)c2ccc(N)cc2)nc(OC)n1`, for which the inhibition in assay [1] is 1.2%; in assay [2], 1.1%; in assay [3], 0.1%.
For `c1ccc(-c2ccccn2)nc1`, the inhibition in assay [1] is -0.7%; in assay [2], 0.3%; in assay [3] it was 6.3%.
For `C/C(=N\N=C1\NC(=O)C(CC(=O)Nc2ccc(Cl)cc2)S1)c1ccco1` (stereo not given), the figures for the inhibition in assay [1], in assay [2] and in assay [3] were -0.1%, 0.1% and -0.2%, respectively.
As to `COc1cccc2c(=O)c(C/C=C(/C)Cl)c(C)[nH]c12`, the inhibition in assay [1] is 1.2%; in assay [2], -1.6%; in assay [3] it was 3.4%.
As for `Cc1ccccc1C(OCCN(C)C)c1ccccc1` (stereo not given), the inhibition in assay [1] is 1.2%; in assay [2], 0.7%; in assay [3], 2.5%.
On to `CO[C@@]1(NC(=O)Cc2cccs2)C(=O)N2C(C(=O)O)=C(COC(N)=O)CS[C@@H]21`, for which the inhibition in assay [1] is -1.9%; in assay [2], 1.4%; in assay [3], -10%.
As to `CC1(C)C2CCC1(C)C(OCC[N+](C)(C)CC(=O)OC1CCCCC1)C2` (stereo not given), the inhibition in assay [1] is -1.7%; in assay [2], -2.1%; in assay [3], -1.9%.
On to `Cc1[nH]c2ccccc2c1C(=O)C(=O)NCc1ccco1`, for which the inhibition in assay [1] is 0.1%; in assay [2], -0.7%; in assay [3] it was -5.5%.
Regarding `Cn1c([N+](=O)[O-])cnc1COC(N)=O`, the inhibition in assay [1] was 1.4%; in assay [2], -0.6%; in assay [3] it was -1.2%.
Take `Nc1cccc2c1nnn2C1OC(CO)C(O)C(O)C1O` (stereo not given): the inhibition in assay [1] is 0.7%; in assay [2], 0.1%; in assay [3], 3.5%.
For `O=C(O)c1cccnc1Nc1cccc(C(F)(F)F)c1`, the inhibition in assay [1] was 1.8%; in assay [2], 0.3%; in assay [3], -3.9%.
With `CCOC(=O)c1ncn2c1CN(C)C(=O)c1cc(F)ccc1-2`, the inhibition in assay [1] was -1.4%; in assay [2], -1.4%; in assay [3], -2.7%.
On to `NC(N)=N/N=C/c1c(Cl)cccc1Cl`, for which the inhibition in assay [1] was -0.2%; in assay [2] it was 0.6%; in assay [3] it was 0.5%.
Take `CCc1cc(=O)oc2cc3occ(-c4ccc(OC)c(F)c4)c3cc12`: the values for the inhibition in assay [1], in assay [2] and in assay [3] were 2.2%, -0.9% and -2.7%, respectively.
The corresponding values for `C=CCOc1ccc(C(=O)CC)cc1OC` are 0.6%, -0.5% and -1.9%.
In the case of `COc1ccc(C(=O)NC(=O)NC2(C(Cl)(Cl)Cl)OCCO2)cc1`, the results for the inhibition in assay [1], in assay [2] and in assay [3] were 0.9%, -1.2% and 3.1%, respectively.
`NCCc1ccc(O)c(O)c1`: the results for the inhibition in assay [1], in assay [2] and in assay [3] were -6.2%, -3.5% and -8.7%, respectively.
On to `CCNC(=O)c1sc2cc(C)ccc2c1Cl`, for which the inhibition in assay [1] is 2.4%; in assay [2], -1.2%; in assay [3], -1.4%.
On to `CN1CCCN=C1COC(=O)C(O)(c1ccccc1)C1CCCCC1` (stereo not given), for which the inhibition in assay [1] is -1.4%; in assay [2], -0.9%; in assay [3], -4.7%.
For `C=C(C)Cn1c(NCCOC)nc2c1c(=O)[nH]c(=O)n2C` the same measures were 0.2%, -0.3% and -5.2%.
For `CC(C)c1ccc2[nH]c3c(c2c1)CCCC3=O`, the figures for the inhibition in assay [1], in assay [2] and in assay [3] were 0.3%, -0.8% and -3.4%, respectively.
`Cc1ccc2c(c1)c1c3n2CCCN(Cc2ccccc2)C3CCC1` (stereo not given): the inhibition in assay [1] was -0.2%; in assay [2] it was -0.1%; in assay [3], -3%.
With `CCOCc1cc(C)[nH]c(=O)c1C#N`, the inhibition in assay [1] was -0.2%; in assay [2] it was 2.8%; in assay [3], 2%.
Take `COc1ccccc1C(=O)Nc1cc2cc(Br)ccc2oc1=O`: the inhibition is 3.8% in assay [1], 1.1% in assay [2] and 0.4% in assay [3].
In the case of `CC(C)(C)C(=O)NCCCNc1ccc([N+](=O)[O-])cc1`, the values for the inhibition in assay [1], in assay [2] and in assay [3] were -0.6%, -0.3% and 3.3%, respectively.
As to `COc1cccc(N2C(=O)CC(c3c[nH]c4ccccc34)C2=O)c1` (stereo not given), the inhibition was 1.4% in assay [1], 2.4% in assay [2] and -2% in assay [3].
Take `Brc1c(NC2=NCCN2)ccc2nccnc12`: the inhibition is -5.6% in assay [1], -0.8% in assay [2] and -2.9% in assay [3].
The corresponding values for `COc1ccc(CCN(C)Cc2nc(Cc3ccc(OC)c(OC)c3)no2)cc1OC` are 1%, -1% and 6.9%.
As for `O=C(N/C(=C/C=C\c1ccccc1)C(=O)N1CCOCC1)c1ccc(Br)cc1`, the inhibition in assay [1] is 3.8%; in assay [2], 0.6%; in assay [3], -3.6%.
For `O=C1CN(O)C=C2N=c3ccccc3=C2N1c1ccc([N+](=O)[O-])cc1` the same measures were -2.6%, -2.1% and -4.4%.
On to `CCCCOc1ccc(OCCCN2CCOCC2)cc1`, for which the inhibition in assay [1] is -1.1%; in assay [2], 0.4%; in assay [3], -4.8%.
The corresponding values for `CN1C(C(=O)Nc2ccccn2)=C(O)c2ccccc2S1(=O)=O` are 1.9%, 1.5% and 10%.
Turning to `Cc1ccccc1OCCSc1nc2ncnc(N)c2[nH]1`, the figures for the inhibition in assay [1], in assay [2] and in assay [3] were 0.8%, -1% and 0.1%, respectively.
As for `CC(C)CCn1c(N2CCc3ccccc3C2)nc2c1c(=O)[nH]c(=O)n2C`, the inhibition was -1.6% in assay [1], 0.3% in assay [2] and 4% in assay [3].
On to `CCOc1ccccc1OCCOc1ccc(F)cc1`, for which the inhibition in assay [1] was 0.7%; in assay [2] it was -1.2%; in assay [3] it was 6.2%.
For `O=C(Nc1cccc(-c2nc3ncccc3o2)c1)c1ccccc1` the same measures were 2.8%, -0.9% and -1.6%.
The corresponding values for `O=C(O)CCCN1C(=O)NC2NC(=O)NC21` (stereo not given) are 0.1%, -0.8% and 0.4%.
Turning to `CC(=O)/C=C/c1ccc(C)o1`, the inhibition was 3.8% in assay [1], 0.9% in assay [2] and 3% in assay [3].
`Cc1nc(C)c(C)nc1C`: the inhibition in assay [1] is -1.1%; in assay [2], -0.9%; in assay [3] it was -9.1%.
Turning to `CN(C)CC/C=C1\c2ccccc2COc2ccccc21`, the inhibition in assay [1] is -0.1%; in assay [2], -0.5%; in assay [3], 2.2%.
As to `C=CCOC(=O)C1=C(C)NC(=O)NC1/C=C/c1ccccc1OC` (stereo not given), the inhibition in assay [1] was 1%; in assay [2], 0.4%; in assay [3], -0.8%.
The corresponding values for `CC(C)C(=O)Nc1ccc2c3c(cccc13)CC2` are 1%, 0.5% and -3%.
Consider `COc1ccc(C2=C(CN(C)C)C(c3ccccc3)c3ccccc3O2)cc1` (stereo not given), for which the inhibition in assay [1] was -3%; in assay [2], -3.7%; in assay [3], -2.3%.
For the compound `Cn1c(=O)[nH]c(=O)c2c1nc(NCc1ccco1)n2CCCc1ccccc1`, the inhibition in assay [1] is -0.8%; in assay [2], -0.7%; in assay [3], 0.5%.
For `O=C(Nc1cccc(Oc2c(F)c(F)c(F)c(F)c2F)c1)N1C[C@@H]2C[C@@H](C1)c1cccc(=O)n1C2` the same measures were 2.7%, 1.4% and 7.2%.
The corresponding values for `CC1(C)CC(C(CC(=O)N2CCCC2)Cc2ccccc2)CCO1` (stereo not given) are -0.7%, 0.6% and 3.1%.
For `O=C(NC(CO)Cc1ccc([N+](=O)[O-])cc1)C(Cl)Cl` (stereo not given) the same measures were 0.6%, -1.5% and -1.4%.
Take `CCOCC(=O)Nc1ccccc1C(=O)N1CCOCC1`: the figures for the inhibition in assay [1], in assay [2] and in assay [3] were 32.5% (active), 14.3% and 6.3%, respectively.
With `COc1cc2c(cc1NCc1ccc3c(c1)OCO3)oc1ccccc12`, the values for the inhibition in assay [1], in assay [2] and in assay [3] were -2.5%, -0.9% and -15.7%, respectively.
For `S=C(NCCOCCOCCNC(=S)Nc1ccccc1)Nc1ccccc1` the same measures were 1.9%, 2% and -3.8%.
For `CCn1c(N2CCN(CC(=O)c3c(C)n(C)c4ccc(OC)cc34)CC2)nc2c1c(=O)[nH]c(=O)n2C` the same measures were -1.4%, -0.8% and -10.7%.
